Screening results (PubChem)
Shown are actives, neighbours in structure and some others; about 7.9% of the full set was active somewhere.
HT1080 IDH1KD tx = HT-1080 IDH1 knockdown cell toxicity (counter line); Potency, µM (titrated, usually from 46.1 µM), for the others: at the highest dose activity, negative = toxicity, actives largely listed as cytotoxic; HT-1080 IDH1 knockdown viability, ATP luminescence, 48 h; hit rate 2% among 360,000;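 also: 0% = DMSO wells and -100% = cell-free medium wells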
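After a 2 h attachment period, IDH1KD HT-1080 cells took pin-transferred compound for 48 h at 37 °C; ATP-based luminescence after 10 min room-temperature reagent incubation reported viability.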
MCF10A rerep = induces DNA re-replication in MCF 10a normal breast cells. hit rate 2.9% among 350,000. MCF 10A DNA re-replication, Hoechst nuclear intensity, 48 h. Potency, µM (highest dose often 46.1 µM), for the others: at the top dose activity, positive = re-replication, actives largely listed as activators. AID 624296; also: % of control where 0% means no effect; nearly all actives have a fitted effect of over 50% in size
SW480 rerep = DNA re-replication induction in SW480 cells; hit rate 1.8% among 340,000; AID 624297; SW480 DNA re-replication, Hoechst DNA content imaging, 48 h; Potency, µM (series often up to 46.1 µM), for inactives: at the highest dose re-replication activation, actives largely listed as activators; also: % of control where 0% means no effect; nearly all actives have a fitted effect of over 55% in size
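Compounds, transferred as 23 nL by pin tool, were incubated with cells for 48 hr; DNA content per nucleus was then quantified by Hoechst staining and fluorescence plate imaging.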
HT1080NT lethal = kills 2HG-producing HT-1080-NT fibrosarcoma cells; hit rate 1.6% among 360,000; AID 686970; HT-1080-NT fibrosarcoma viability, CellTiter-Glo ATP luminescence, 48 h; Potency, µM (series often up to 46.1 µM), for the others: top-dose activity, negative = less viability, most hits filed as cytotoxic;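 also: NT is the 2HG producing partner of a matched IDH1 knockdown line; 0% = DMSO-treated cells and -100% = media-only wells without cells; nearly all actives have a fitted effect of over 55% in size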
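HT-1080-NT fibrosarcoma cells (2HG-overproducing), 750 cells/well in RPMI with 5% FBS, dosed after 2 h and incubated 48 h at 37C. CellTiter-Glo luminescence normalized to DMSO and no-cell wells; concentration-response curves fitted and classed.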
KB-3-1 cytotox = kills parental KB-3-1 adenocarcinoma cells; KB-3-1 viability, CellTiter-Glo ATP luminescence, 72 h; Potency, µM (series often up to 46.1 µM), hits mostly cytotoxic; hit rate 1.4% among 400,000; AID 1347075; also: % is scaled to controls: 0 for no effect and ±100 for the full control effect; nearly all actives have a fitted effect of over 60% in size
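Luminescent ATP read-out (CellTiter-Glo) measures survival of drug-naive KB-3-1 cells after 72 h compound exposure at 37 °C. Titration series was screened from lowest to highest concentration, with DMSO vehicle plates as background controls.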
KB-V1 cytotox = kills drug-selected multidrug resistant KB-V1 cells; KB-V1 MDR cells viability, CellTiter-Glo, 72 h; Potency, µM (titrated, usually from 46.1 µM), hits mostly cytotoxic; hit rate 3.4% among 400,000; AID 1347076; also: % is scaled to controls: 0 for no effect and ±100 for the full control effect; nearly all actives have a fitted effect of over 60% in size
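KB-V1 MDR subline cells in DMEM (phenol-red free, 10% FBS) exposed to compounds in qHTS concentration series for 72 h at 37 degrees C. Viability read by CellTiter-Glo luminescence; concentration-effect curves fitted after normalization and correction.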
The depositor's hits bear a star; i = inactive; ? = inconclusive; . = no result shown; [ ] = another dose, or the depositor's remark. Calls follow the shape of the dose curve; as a rule, active = well fitted curve in the direction sought with a large enough effect; inconclusive = small, poorly fitted or top-dose-only effect, or another doubt; inactive = no such curve, though single readings can be large; an effect the other way counts as inactive or inconclusive. Potency is read from the fitted curve at half-maximal effect.

SMILES | HT1080 IDH1KD tx | MCF10A rerep | SW480 rerep | HT1080NT lethal | KB-3-1 cytotox | KB-V1 cytotox
COc1ccc(OC)c(NC(=O)CSc2nc3ccccc3cc2Cc2ccccc2)c1 | 15%[9.24 µM] | 15µM* | 30% | -6% | i | i
Cc1ccc(-n2cnc(N)c2C(=O)c2cccc([N+](=O)[O-])c2)cc1 | -14% | 15µM* | ? | -18% | i | ?
Cc1ccc(NC(=O)c2cc3cc(OC(F)(F)F)ccc3[nH]2)cc1 | 14% | 0% | -27% | 10% | i | i
CCCCNS(=O)(=O)c1cc(-c2nn(C)c(=O)c3ccccc23)ccc1C | ? | 2% | ? | -20% | 16µM* | ?
O=C(O)c1ccc(/C=N/Nc2ccc(F)cc2F)cc1 | 5.2µM* | 5% | -9% | 3.3µM* | i | i
CCn1c(N2CCN(C(=S)NCC(C)C)CC2)nc2ccccc21 | 0% | 18µM* | 17% | 0% | i | 10µM*
O=C(O)C1CCCN1S(=O)(=O)c1ccc(F)cc1 (stereo not given) | 6% | 3% | -39% | 13% | i | i
CCOc1ccc(C(C(=O)NCC2CCCO2)N(C(=O)c2snc(C(N)=O)c2N)c2ccc3c(c2)OCCO3)cc1 (stereo not given) | -19% | ? | 20% | -22% | ? | ?
N#Cc1ccccc1OCC(=O)C1CC1 | 11% | 1% | 26% | 9% | i | i
CCNc1nc2c(c(=O)n(C)c(=O)n2C)n1CCCc1ccccc1 | -15% | ? | 23µM* | -27% | ? | ?
CC(C)C(=O)NC(c1ccc(Cl)cc1Cl)c1ccc2cccnc2c1O (stereo not given) | ? | 20% | ? | ? | i | i
CCN(CC)S(=O)(=O)c1cccc(NC(=O)c2cncc(Br)c2)c1 | -6% | -1% | 18% | 0% | i | i
COc1ccc(CCNC(=O)CN(c2ccccc2)S(=O)(=O)N(C)C)cc1 | . | . | . | . | i | ?
Cc1ccc(NC(=O)c2ccc(N(Cc3ccccc3)S(C)(=O)=O)cc2)cc1 | . | . | . | . | ? | i
Nc1ccn([C@@H]2O[C@H](CN=C3NS(=O)(=O)c4ccccc43)[C@@H](O)[C@H]2O)c(=O)n1 | -2% | . | . | 4% | i | ?
COc1ccccc1NC(=S)N1CCN(Cc2ccccc2)CC1 | 11% | -2% | 7% | 21% | ? | 15µM*
Cc1ccc2nc(Cl)c(/C=N/NC(=O)c3ccccc3O)cc2c1 | ? | ? | -61% | ? | i | i
CC(OC(=O)c1cc(Br)ccc1O)C(=O)Nc1ccc(S(=O)(=O)N2CCCC2)cc1 (stereo not given) | ? | ? | ? | ? | ? | 23µM*
CCn1c(SCc2nc3ccccc3[nH]2)nnc1-c1ccc(OC)cc1 | -5% | 3% | -16% | -4% | i | 10µM*
O=C(c1ccccc1)c1c[nH]cc1-c1ccccc1 | -15% | 4% | -6% | 4% | i | i
Cc1cccc(NC(=O)CSc2nc3ccc(NC(=O)COc4ccccc4C)cc3s2)c1 | . | . | . | . | ? | i
C[N+](C)(C)CC[N+]1(C)Cc2c(Cl)c(Cl)c(Cl)c(Cl)c2C1 | . | 8% | 3% | . | . | .
CCOc1ccccc1NC(=O)C(Sc1nnc2ccccn12)c1ccccc1 (stereo not given) | 1% | 3% | -4% | 1% | i | ?
COCC(=O)Oc1c(S(=O)(=O)c2ccccc2)c(C)nn1C(C)(C)C | 16% | 3% | 1% | -5% | i | i
COCCNC(=O)C(OC(=O)CC1Sc2ccccc2NC1=O)c1ccncc1 (stereo not given) | 1% | 4.6µM* | 3.7µM* | 5% | i | i
SMILES | HT1080 IDH1KD tx | MCF10A rerep | SW480 rerep | HT1080NT lethal | KB-3-1 cytotox | KB-V1 cytotox
Cc1ccc(S(=O)(=O)Nc2ccccc2CNc2ncc(Br)cc2Br)cc1 | -9% | -3% | ? | -13% | ? | 2.9µM*
CCOc1ccccc1NC(=O)CSc1nc(=O)n(Cc2ccncc2)c2c1CCC2 | 4% | 5% | -1% | 1% | i | i
COc1ccc(-n2c(C)nn(C)c2=O)cc1 | 17% | -1% | 10% | 2% | i | i
COc1ccc(CCC(=O)N2CCN(S(=O)(=O)c3ccc(OC(F)(F)F)cc3)CC2)cc1 | 8% | 4% | -1% | 0% | i | 16µM*
COCCCNC(=O)c1cccc(NC(=O)c2ccccc2)c1 | ? | ? | -16% | 0% | i | ?
COc1ccccc1NS(=O)(=O)c1cc(NC(=O)Nc2ccc(Cl)cc2Cl)ccc1N1CCCCC1 | -19% | 3% | -8% | 6% | ? | 10µM*
O=C(Nc1ccc(Cl)cc1C(=O)NCC1CCCO1)c1ccc(Cl)cc1Cl (stereo not given) | 5% | ? | -63% | 2% | i | 10µM*
CN(C)C(=O)c1ccc2c(c1[N+](=O)[O-])C(=O)c1ccccc1C2=O | -16% | ? | . | -18% | i | ?
CCOC(=O)C1=C(c2ccccc2)N=c2s/c(=C\c3cccc(O)c3)c(=O)n2C1c1cccs1 (stereo not given) | ? | ? | ? | ? | i | i
Cn1cc(CN2CCN(Cc3ccccc3)CC2)c(-c2cccc(Cl)c2)n1 | 5% | ? | -2% | -4% | i | i
O=C(Cc1cccc(C(F)(F)F)c1)NCc1cccc(Cl)c1 | -12% | ? | ? | 2% | i | i
OC(c1ccco1)c1nc(-c2cccs2)cs1 (stereo not given) | -15% | . | . | -16% | i | i
CCOc1ncccc1C(=O)N1CCN(c2cc(Cl)ccc2C)CC1 | 1.3µM* | 15µM* | 0.65µM* | 1µM* | 2.1µM* | 0.82µM*
CCN1C(=O)c2cccc3c(S(=O)(=O)N4CCC(C)CC4)ccc1c23 | -16% | 10µM* | ? | -9% | ? | 2.1µM*
COc1ccc(C(=O)Nc2ccc(Oc3ncnc4sc(-c5ccccc5)cc34)cc2)cc1OC | 16% | 3.3µM* | . | 14% | i | i
CCCC(=O)Nc1ccc2c(c1)nc(CN1CCN(C(=O)OCC)CC1)n2CC | ? | 7.3µM* | 9.2µM* | ? | 3.3µM* | i
CC(C)C[C@@H](CN1CCC[C@H]1CN1C(=O)C(=O)NC[C@@H]1Cc1ccccc1)N1C[C@H](Cc2ccc(O)cc2)N(CC2CCCCCC2)C(=O)C1=O | 18µM* | . | . | 23µM* | ? | i
C=C(C)CSc1cc(C)nc2c(-c3ccccc3)c(C)nn12 | -26% | 16% | 0% | ? | ? | 6.5µM*
Cn1c(SCC(=O)N2c3ccccc3Sc3ccc(Cl)cc32)nnc1-c1ccco1 | 7% | ? | 1% | 0% | i | 23µM*
O=C(CNC(=O)c1ccco1)NCC(c1ccco1)N1CCCCC1 (stereo not given) | 6% | 2% | -29% | -5%[9.24 µM] | i | i
